The source of these data is PubChem BioAssay (EPA / NIEHS).

SMILES strings stand for the structures. Activity calls are given as the source filed them. The calls were made as follows: active = hit-call score of the fitted dose curve at least 0.9, where 1 is the maximum; inactive = score below 0.9.

Read-out in assay [1]: Interleukin-8 (IL8), CXCL8 (gene 3576)
In words: BSK_CASM3C_IL8: BioMAP Diversity Plus: CASM3C Assay for Interleukin-8 (IL8) Biomarker Activity (AID 2283042).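 Also: IL-8 protein level quantified by ELISA.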 The conditions noted are these: primary human coronary artery smooth muscle cells; actives raise or lower the signal.

Read-out in assay [2]: Human Leukocyte Antigen - DR isotype (HLADR), HLA-DRA (gene 3122)
In words: BSK_CASM3C_HLADR: BioMAP Diversity Plus: CASM3C Assay for Human Leukocyte Antigen - DR isotype (HLADR) Biomarker Activity (AID 2283043).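 Also: cell-surface HLA-DR protein level quantified by ELISA.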 The conditions noted are these: primary human coronary artery smooth muscle cells; actives raise or lower the signal.

Read-out in assay [3]: Macrophage colony-stimulating factor (MCSF), CSF1 (gene 1435)
In words: BSK_CASM3C_MCSF: BioMAP Diversity Plus: CASM3C Assay for Macrophage colony-stimulating factor (MCSF) Biomarker Activity (AID 2283044).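 Also: M-CSF protein amount quantified by ELISA after 24 h exposure.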 To be noted: primary human coronary artery smooth muscle cells; actives raise or lower the signal.

Read-out in assay [4]: Low-density lipoprotein receptor (LDLR), LDLR (gene 3949)
Briefly: BSK_CASM3C_LDLR: BioMAP Diversity Plus: CASM3C Assay for Low-density lipoprotein receptor (LDLR) Biomarker Activity (AID 2283045).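 Also: LDLR protein level on the cell surface quantified by ELISA.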 To be noted: primary human coronary artery smooth muscle cells; actives raise or lower the signal.

Read-out in assay [5]: Monocyte Chemoattractant Protein-1 (MCP1), CCL2 (gene 6347)
In words: BSK_CASM3C_MCP1: BioMAP Diversity Plus: CASM3C Assay for Monocyte Chemoattractant Protein-1 (MCP1) Biomarker Activity (AID 2283046).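 Also: MCP-1 level quantified by ELISA 24 h after dosing.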 To be noted: primary human coronary artery smooth muscle cells; actives raise or lower the signal.

Assay [6] is described as follows: BSK_CASM3C_Proliferation: Cell Proliferation Assessment in the BioMAP Diversity Plus: CASM3C Assay (AID 2283047).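 Also: sulforhodamine B total protein stain as relative cell number at 560 nm; sub-confluent cells exposed 48 h before staining; fitted both ways against DMSO so gain or loss of cell number.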 To be noted: primary human coronary artery smooth muscle cells.
Read-out in assay [7]: Monokine induced gamma interferon (MIG), CXCL9 (gene 4283)
In words: BSK_CASM3C_MIG: BioMAP Diversity Plus: CASM3C Assay for Monokine induced gamma interferon (MIG) Biomarker Activity (AID 2283048).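 Also: MIG protein level measured by ELISA.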 The conditions noted are these: primary human coronary artery smooth muscle cells; actives raise or lower the signal.

Read-out in assay [8]: serum amyloid A (SAA), SAA1 (gene 6288)
In words: BSK_CASM3C_SAA: BioMAP Diversity Plus: CASM3C Assay for serum amyloid A (SAA) Biomarker Activity (AID 2283049).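 Also: SAA protein level quantified by ELISA.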 To be noted: primary human coronary artery smooth muscle cells; actives raise or lower the signal.

The nature of assay [9]: BSK_CASM3C_SRB: Viability Assessment in the BioMAP Diversity Plus: CASM3C Assay (AID 2283050).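 Also: total protein by SRB staining as cytotoxicity measure in parallel cultures.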 To be noted: primary human coronary artery smooth muscle cells.
Read-out in assay [10]: Thrombomodulin, THBD (gene 7056)
In words: BSK_CASM3C_Thrombomodulin: BioMAP Diversity Plus: CASM3C Assay for Thrombomodulin Biomarker Activity (AID 2283051).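 Also: thrombomodulin protein level measured by ELISA 24 h after dosing.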 To be noted: primary human coronary artery smooth muscle cells; actives raise or lower the signal.

Read-out in assay [11]: Tissue Factor, F3 (gene 2152)
Briefly: BSK_CASM3C_TissueFactor: BioMAP Diversity Plus: CASM3C Assay for Tissue Factor Biomarker Activity (AID 2283052).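 Also: cell surface tissue factor protein level read by ELISA.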 The conditions noted are these: primary human coronary artery smooth muscle cells; actives raise or lower the signal.

Read-out in assay [12]: Interferon-gamma inducible Protein 10 (IP10), CXCL10 (gene 3627)
Briefly: BSK_hDFCGF_IP10: BioMAP Diversity Plus: hDFCGF Assay for Interferon-gamma inducible Protein 10 (IP10) Biomarker Activity (AID 2283053). The conditions noted are these: primary human foreskin fibroblasts; actives raise or lower the signal. The essentials: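 Human foreskin fibroblast primary cells (hDFCGF system) were dosed with chemical and assayed at 24 h; IP-10 measured by ELISA. Activity fitted bidirectionally relative to DMSO negative control as baseline.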

Read-out in assay [13]: Urokinase-type plasminogen activator receptor (uPAR), PLAUR (gene 5329)
Briefly: BSK_CASM3C_uPAR: BioMAP Diversity Plus: CASM3C Assay for Urokinase-type plasminogen activator receptor (uPAR) Biomarker Activity (AID 2283054).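 Also: cell-surface uPAR protein level quantified by ELISA.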 The conditions noted are these: primary human coronary artery smooth muscle cells; actives raise or lower the signal.

Read-out in assay [14]: Vascular cell adhesion molecule 1 (VCAM1), VCAM1 (gene 7412)
Briefly: BSK_CASM3C_VCAM1: BioMAP Diversity Plus: CASM3C Assay for Vascular cell adhesion molecule 1 (VCAM1) Biomarker Activity (AID 2283055).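 Also: VCAM-1 protein level quantified by ELISA on the cells.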 To be noted: primary human coronary artery smooth muscle cells; actives raise or lower the signal.

Read-out in assay [15]: Collagen III, COL3A1 (gene 1281)
Briefly: BSK_hDFCGF_CollagenIII: BioMAP Diversity Plus: hDFCGF Assay for Collagen III Biomarker Activity (AID 2283056). To be noted: primary human foreskin fibroblasts; actives raise or lower the signal. An outline of the steps:
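ELISA readout of Collagen III in human dermal (foreskin) fibroblasts, taken 24 h post-treatment. Gain or loss relative to DMSO vehicle fitted in both directions.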

Read-out in assay [16]: Epidermal growth factor receptor (EGFR), EGFR (gene 1956)
Briefly: BSK_hDFCGF_EGFR: BioMAP Diversity Plus: hDFCGF Assay for Epidermal growth factor receptor (EGFR) Biomarker Activity (AID 2283057). To be noted: primary human foreskin fibroblasts; actives raise or lower the signal. An outline of the steps:
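Primary human foreskin fibroblasts were exposed to compound for 24 h, after which cell-surface EGFR was quantified by ELISA. Activity was fitted bidirectionally against the DMSO negative control as baseline.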

Read-out in assay [17]: Interleukin-8 (IL8), CXCL8 (gene 3576)
Briefly: BSK_hDFCGF_IL8: BioMAP Diversity Plus: hDFCGF Assay for Interleukin-8 (IL8) Biomarker Activity (AID 2283058). To be noted: primary human foreskin fibroblasts; actives raise or lower the signal. An outline of the steps: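 IL-8 levels read by ELISA at 24 hours after dosing human skin fibroblast cultures. Parallel SRB staining assessed overt cytotoxicity, and gain or loss of signal was fitted against DMSO control.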

Assay [18] in a line: BSK_hDFCGF_Proliferation: Cell Proliferation Assessment in the BioMAP Diversity Plus: hDFCGF Assay (AID 2283059).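 Also: curves fitted for both rise and fall of signal versus DMSO baseline.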 To be noted: primary human foreskin fibroblasts. The essentials:
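Primary human foreskin fibroblasts, sub-confluent; […]; 10% TCA fix, 0.1% SRB stain, A560 total protein. Gain/loss fitted bidirectionally vs DMSO control.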

Read-out in assay [19]: Macrophage colony-stimulating factor (MCSF), CSF1 (gene 1435)
In words: BSK_hDFCGF_MCSF: BioMAP Diversity Plus: hDFCGF Assay for Macrophage colony-stimulating factor (MCSF) Biomarker Activity (AID 2283060). The conditions noted are these: primary human foreskin fibroblasts; actives raise or lower the signal. An outline of the steps: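 M-CSF levels read by ELISA at 24 h post-dosing in human skin fibroblasts. Parallel cultures stained with SRB assessed cytotoxicity at the same time point; response fitted in both directions against the DMSO baseline.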

Assay [20] can be described thus: BSK_hDFCGF_SRB: Viability Assessment in the BioMAP Diversity Plus: hDFCGF Assay (AID 2283061).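 Also: cells exposed to compound for 24 h before the read.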 To be noted: primary human foreskin fibroblasts. An outline of the steps: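 Viability was read as total protein: after 10% TCA fixation, wells were stained with 0.1% sulforhodamine B and read at 560 nm. Primary human foreskin fibroblasts were dosed for 24 h, with bidirectional fitting versus DMSO.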

Consider `O=c1ccc2ccccc2o1`, for which the result in assay [1], in assay [2], in assay [3], in assay [4], in assay [5] and in [6] was inactive. Further, the outcome in assay [7], in assay [9], in assay [10], in assay [11], in assay [12] and in [13] was inactive. The outcome in [14], in [15], in [16], in [17], in assay [19] and in [20] was inactive. In addition, the results for the AC50 in assay [8] and in [18] were 0.148 µM (active) and 8.81 µM (active), respectively.
With `CC[C@H](NC(=O)c1cc(F)ccc1NS(=O)(=O)c1cccc2cccnc12)c1ccccc1`, the result in [1], in [2], in assay [3], in assay [5], in assay [6] and in [7] was inactive. The outcome in assay [8], in [9], in assay [11], in assay [12], in [13] and in assay [14] was inactive. Moreover, the outcome in assay [16], in assay [17], in assay [19] and in [20] was inactive. The AC50 in assay [4] is 7.05 µM (active); in [10], 10.8 µM (active); in assay [15], 8.58 µM (active); in assay [18], 21.5 µM (active).
Consider `Cc1c2ccccc2c(C)c2c1ccc1ccccc12`, for which the result in assay [1], in assay [3], in [4], in [5], in assay [7] and in assay [8] was inactive. For the same compound, the outcome in assay [11], in assay [13], in assay [14], in assay [17] and in [20] was inactive. Further, the concentration at half-maximal activity (AC50) in [2] was 20 µM (active); in assay [6], 12.6 µM (active); in assay [9] it was 20 µM (active); in assay [10], 20 µM (active); in assay [12], 6.29 µM (active); in assay [15], 1.73 µM (active). The AC50 in [16] is 5.45 µM (active); in assay [18] it was 7.26 µM (active); in [19], 5.48 µM (active).
Regarding `O=C(Nc1ccc(Cl)cc1)Nc1ccc(Cl)c(Cl)c1`, the outcome in [1], in assay [5], in assay [7], in assay [10], in assay [14] and in assay [17] was inactive. In addition, the AC50 in [2] is 2.81 µM (active); in assay [3] it was 12.3 µM (active); in assay [4] it was 7.14 µM (active); in [6] it was 5 µM (active); in assay [8] it was 12.6 µM (active); in [9] it was 10.6 µM (active). The half-maximal activity concentration (AC50) in assay [11] was 9.41 µM (active); in assay [12], 0.148 µM (active); in assay [13], 9.76 µM (active); in assay [15], 0.148 µM (active); in assay [16], 1 µM (active); in assay [18], 0.477 µM (active). Also, the AC50 in [19] was 0.284 µM (active); in assay [20], 0.138 µM (active).
As for `Cc1ccc(C(C)C)cc1`, the result in assay [1], in assay [2], in assay [3], in assay [4], in [5] and in assay [6] was inactive. Moreover, the outcome in [7], in assay [8], in assay [9], in assay [10], in assay [11] and in assay [12] was inactive. Besides, the result in [13], in assay [14], in [15], in [16], in assay [17] and in assay [18] was inactive. Also, the result in assay [19] and in assay [20] was inactive.
`Cc1ncc(CO)c(CO)c1O`: the outcome in assay [1], in assay [2], in [3], in assay [4], in [5] and in [6] was inactive. The result in [7], in assay [8], in assay [9], in assay [10], in [11] and in assay [12] was inactive. Besides, the outcome in [13], in assay [14], in assay [15], in [16], in assay [17] and in assay [18] was inactive. The result in [19] and in assay [20] was inactive.
With `O=C(O)c1ccccc1-n1cc(C(=O)O)c(=O)c2cc(Nc3c(F)cc(F)cc3Cl)c(Cl)cc21`, the result in [1], in assay [2], in [3], in [4], in [5] and in [6] was inactive. For the same compound, the result in [7], in assay [8], in assay [9], in assay [10], in assay [11] and in assay [12] was inactive. Besides, the result in assay [13], in assay [14], in [15], in [16], in assay [17] and in assay [18] was inactive. In addition, the outcome in [19] and in [20] was inactive.
With `O=C(OCCCCCCOC(=O)c1ccccc1)c1ccccc1`, the result in assay [1], in assay [2], in [3], in assay [4], in assay [5] and in [6] was inactive. For the same compound, the result in [7], in assay [8], in assay [9], in assay [11], in [12] and in assay [13] was inactive. Also, the outcome in assay [14], in assay [16], in [17], in [18], in assay [19] and in assay [20] was inactive. In addition, in assay [10], the AC50 was 15.9 µM (active).
